Assay results as given in PubChem BioAssay (NCATS).
Results filed as inconclusive are left out. Calls of active or inactive are those of the source. Unless noted, calls come from the whole dose curve; as a rule, active = well fitted curve in the direction sought with a large enough effect; inconclusive = small, poorly fitted or top-dose-only effect, or another doubt; inactive = no such curve, though single readings can be large; an effect the other way counts as inactive or inconclusive.

What was measured:
[1] = target: Calcium and integrin-binding protein 1 (Homo sapiens) (UniProt Q99828); test: Primary qHTS for Identification of Calcium Integrin Binding Protein 1 (CIB1) Competitor (AID 1508620);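 note: GST tagged CIB1 binding a fluorescein labelled alphaIIb integrin peptide tracer; top concentration of the series differs between compounds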
Chain of Calcium and integrin-binding protein 1 (Homo sapiens) (Q99828 whole entry, looked up): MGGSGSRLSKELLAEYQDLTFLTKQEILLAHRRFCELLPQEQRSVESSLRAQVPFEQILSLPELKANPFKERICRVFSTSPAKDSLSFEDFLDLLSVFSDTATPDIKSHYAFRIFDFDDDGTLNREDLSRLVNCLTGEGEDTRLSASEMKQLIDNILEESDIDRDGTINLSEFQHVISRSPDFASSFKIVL
Outline: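 Fluorescence polarization competition: CIB1-GST (1 uM final) preincubated with compound 15 min at room temperature, then FITC-labeled alphaIIb peptide (100 nM final) added for another 15 min. Polarization read at Ex 480/Em 540.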

[2] = target: Cytochrome P450 2D6 (Homo sapiens) (UniProt P10635); test: Cytochrome P450 family 2 subfamily D member 6 (CYP2D6) small molecule antagonists: luciferase biochemical (cell-free) qHTS assay (AID 1645840; active = well fitted curve in the direction sought with a large enough effect in the repeat runs; an effect the other way counts as inactive or inconclusive; note: series mostly up to about 57 µM; nearly all actives have a fitted effect of over 55% in size)
Chain of Cytochrome P450 2D6 (Homo sapiens) (P10635 whole entry, looked up): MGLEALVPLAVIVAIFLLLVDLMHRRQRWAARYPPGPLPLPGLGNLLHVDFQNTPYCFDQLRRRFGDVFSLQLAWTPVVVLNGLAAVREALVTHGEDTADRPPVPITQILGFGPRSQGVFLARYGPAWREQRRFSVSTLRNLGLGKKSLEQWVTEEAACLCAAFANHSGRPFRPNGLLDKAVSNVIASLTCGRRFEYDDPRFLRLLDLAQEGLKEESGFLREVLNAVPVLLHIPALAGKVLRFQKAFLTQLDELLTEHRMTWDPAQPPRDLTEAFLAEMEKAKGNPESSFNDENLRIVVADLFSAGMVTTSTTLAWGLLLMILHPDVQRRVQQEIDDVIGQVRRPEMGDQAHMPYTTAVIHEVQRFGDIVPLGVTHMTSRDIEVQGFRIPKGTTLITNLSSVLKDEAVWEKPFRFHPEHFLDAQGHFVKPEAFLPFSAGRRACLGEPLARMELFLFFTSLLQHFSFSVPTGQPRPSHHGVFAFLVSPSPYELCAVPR
Outline: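 P450-Glo CYP2D6 system: proluciferin substrate converted by enzyme to luciferin, read by luminescence proportional to activity. Enzyme-substrate mix with compound 10 min at room temperature, then NADPH regeneration 1 h before detection reagent.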

[3] = Primary qHTS for inhibitors of nuclear receptor binding SET domain protein 2 (NSD2) in an isogenic RCH-ACV NSD2 p.E1099K mutant (9B) (AID 1645876); note: nearly all actives have a fitted effect of over 70% in size

Measured: Potency

O=C(O)c1cc(-c2c(-c3ccccc3)nn3ccccc23)n[nH]c1=O
inactive: all assays above

Cc1ccc(Cc2c(C)nc3nc(SCC(=O)NCCN4CCNCC4)nn3c2C)cc1
inactive: all assays above

CCCCOC(=O)NC(=O)C1c2ccccc2Oc2ccccc21
inactive: all assays above
